# Assay results as given in PubChem BioAssay (NCATS).
# Values joined by “and” are separate entries in the source; they are usually repeats but may differ in a detail not shown here. Identical values can stand only once. A number with no mark means an inactive call. Results filed as inconclusive are left out. A call without a number means that no potency is given here. Active and inactive are the calls of the source. Unless noted, calls follow the shape of the dose curve; as a rule, active = well fitted curve in the direction sought with a large enough effect; inconclusive = small, poorly fitted or top-dose-only effect, or another doubt; inactive = no such curve, though single readings can be large; an effect the other way counts as inactive or inconclusive.
# Legend:
# MKL-2 = experiment: qHTS assay to identify novel small-molecules to repurpose for Merkel cell carcinoma treatment (AID 1296009); conditions: MCC and control cell lines, CellTiter-Glo viability, 72 h; series mostly up to 46 µM; also: nearly all actives have a fitted effect of over 60% in size; also: potency is read from the fitted curve at half-maximal effect
# Procedure, shortened: (§1)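 Cell viability measured by CellTiter-Glo following 72 hr compound treatment at 37 degree celsius, with NPC and MIPE libraries tested in 8- and 11-point concentration series.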
# UISO = experiment: as above; conditions: MCC and control cell lines, CellTiter-Glo viability, 72 h; series mostly up to 46 µM
# Procedure, shortened: as §1
# WaGa = experiment: as above; conditions: MCC and control cell lines, CellTiter-Glo viability, 72 h; series mostly up to 46 µM
# Procedure, shortened: as §1
# C33A = experiment: Primary qHTS to identify gynecologic anti-cancer compounds using libraries of approved drugs and bioactive compounds (AID 1345084); conditions: Gynecologic cancer cell panel viability, ATPlite luminescence, 48 h; series mostly up to 57.5 µM; also: nearly all actives have a fitted effect of over 55% in size; also: potency is read from the fitted curve at half-maximal effect
# Procedure, shortened: (§2)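 Measured: luminescence after ATPlite addition (15 min, RT). Exposure: 48 h, 37 C, 5% CO2.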
# CAOV3 = experiment: as above; conditions: Gynecologic cancer cell panel viability, ATPlite luminescence, 48 h; series mostly up to 57.5 µM
# Procedure, shortened: as §2
# CASKI = experiment: as above; conditions: Gynecologic cancer cell panel viability, ATPlite luminescence, 48 h; series mostly up to 57.5 µM
# Procedure, shortened: as §2
# Es-2 = experiment: as above; conditions: Gynecologic cancer cell panel viability, ATPlite luminescence, 48 h; series mostly up to 57.5 µM
# Procedure, shortened: as §2
# HeLa = experiment: as above; conditions: Gynecologic cancer cell panel viability, ATPlite luminescence, 48 h; series mostly up to 57.5 µM
# Procedure, shortened: as §2
# Hek293T = experiment: as above; conditions: Gynecologic cancer cell panel viability, ATPlite luminescence, 48 h, control line for the selectivity index; series mostly up to 57.5 µM
# Procedure, shortened: as §2
# JEG-3 = experiment: as above; conditions: Gynecologic cancer cell panel viability, ATPlite luminescence, 48 h; series mostly up to 57.5 µM
# Procedure, shortened: as §2
# OV90 = experiment: as above; conditions: Gynecologic cancer cell panel viability, ATPlite luminescence, 48 h; series mostly up to 57.5 µM
# Procedure, shortened: as §2
# PA-1 = experiment: as above; conditions: Gynecologic cancer cell panel viability, ATPlite luminescence, 48 h; series mostly up to 57.5 µM
# Procedure, shortened: as §2
# SKOV3 = experiment: as above; conditions: Gynecologic cancer cell panel viability, ATPlite luminescence, 48 h; series mostly up to 57.5 µM
# Procedure, shortened: as §2
# Tov-21-G = experiment: as above; conditions: Gynecologic cancer cell panel viability, ATPlite luminescence, 48 h; series mostly up to 57.5 µM
# Procedure, shortened: as §2
# Tov112D = experiment: as above; conditions: Gynecologic cancer cell panel viability, ATPlite luminescence, 48 h; series mostly up to 57.5 µM
# Procedure, shortened: as §2
# [1] = Drug repurposing screens with cells derived from glioblastoma tumor samples (AID 1345199); conditions: GBM patient neurospheres viability, ATP luminescence, 48 h; also: nearly all actives have a fitted effect of over 40% in size; also: potency is read from the fitted curve at half-maximal effect
# Procedure, shortened: (§3)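 Primary testing used CD133+ neurospheres from four GBM patients, seven concentrations, 48 h exposure and ATP-based viability; confirmation added three slower-growing patient lines.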
# astro = experiment: as above; conditions: viability, ATP luminescence, 48 h; series mostly up to 45.9 µM
# Procedure, shortened: as §3
# [2] = molecular target: Nuclear receptor subfamily 1 group I member 2 (Rattus norvegicus) (UniProt Q9R1A7); experiment: qHTS assay for small molecule activators of the rat pregnane X receptor (rPXR) signaling pathway (AID 651751; call rule not given here); conditions: rPXR reporter cells, luciferase (One-Glo), 24 h
# [3] = at 45.9 µM (top of the series), tumour line B
# [4] = at 45.9 µM (top of the series), tumour line D
# [5] = at 46 µM (top of the series), tumour line A
# [6] = at 46.1 µM (top of the series), tumour line C
# Chain of Nuclear receptor subfamily 1 group I member 2 (Rattus norvegicus) (Q9R1A7 whole entry, looked up): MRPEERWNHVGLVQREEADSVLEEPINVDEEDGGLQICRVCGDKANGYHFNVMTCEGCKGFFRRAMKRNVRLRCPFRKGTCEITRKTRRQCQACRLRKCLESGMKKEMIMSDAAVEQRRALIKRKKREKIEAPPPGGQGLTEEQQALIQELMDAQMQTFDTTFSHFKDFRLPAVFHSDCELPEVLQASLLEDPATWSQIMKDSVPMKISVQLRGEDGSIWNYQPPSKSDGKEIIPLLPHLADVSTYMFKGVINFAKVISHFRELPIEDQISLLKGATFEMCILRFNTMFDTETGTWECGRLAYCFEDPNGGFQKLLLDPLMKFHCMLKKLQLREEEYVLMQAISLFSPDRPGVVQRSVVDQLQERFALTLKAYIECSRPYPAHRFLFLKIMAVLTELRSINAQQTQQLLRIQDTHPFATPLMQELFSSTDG
smiles,measurement,setting,value
C[C@]12C[C@H](O)[C@H]3[C@@H](CCC4=CC(=O)CC[C@@]43C)[C@@H]1CC[C@@H]2C(=O)CO,Potency,MKL-2,inactive
same,Potency,UISO,inactive
same,Potency,WaGa,inactive
same,Potency,C33A,inactive
same,Potency,CAOV3,inactive
same,Potency,CASKI,inactive
same,Potency,Es-2,inactive
same,Potency,HeLa,20 µM (active)
same,Potency,Hek293T,inactive
same,Potency,JEG-3,inactive
same,Potency,OV90,inactive
same,Potency,PA-1,inactive
same,Potency,SKOV3,inactive
same,Potency,Tov-21-G,inactive
same,Potency,Tov112D,inactive
same,"activity, negative = cell killing",[1]; [3],-17.6%
same,"activity, negative = cell killing",[1]; [4],-22.1%
same,Potency,astro,inactive
Cc1ncc(COP(=O)(O)O)c(C=O)c1O,Potency,MKL-2,inactive
same,Potency,UISO,inactive
same,Potency,WaGa,inactive
same,Potency,C33A,inactive
same,Potency,CAOV3,inactive
same,Potency,CASKI,inactive
same,Potency,Es-2,inactive
same,Potency,HeLa,inactive
same,Potency,Hek293T,inactive
same,Potency,JEG-3,inactive
same,Potency,OV90,inactive
same,Potency,PA-1,inactive
same,Potency,SKOV3,inactive
same,Potency,Tov-21-G,inactive
same,Potency,Tov112D,inactive
same,"activity, negative = cell killing",[1]; [3],-4.54%
same,"activity, negative = cell killing",[1]; [4],0.448%
same,"activity, negative = cell killing",[1]; [5],-18.9%
same,"activity, negative = cell killing",[1]; [6],13%
same,Potency,astro,inactive
N[C@H]1C(O)O[C@H](CO)[C@@H](O)[C@@H]1O (some centres undefined),Potency,MKL-2,inactive
same,Potency,UISO,inactive
same,Potency,WaGa,inactive
same,Potency,C33A,inactive
same,Potency,CAOV3,inactive
same,Potency,CASKI,inactive
same,Potency,Es-2,inactive
same,Potency,HeLa,inactive
same,Potency,Hek293T,inactive
same,Potency,JEG-3,inactive
same,Potency,OV90,inactive
same,Potency,PA-1,inactive
same,Potency,SKOV3,inactive
same,Potency,Tov-21-G,inactive
same,Potency,Tov112D,inactive
same,"activity, negative = cell killing",[1]; [3],-5.64%
same,"activity, negative = cell killing",[1]; [4],4.44%
same,"activity, negative = cell killing",[1]; [5],-25.4%
same,"activity, negative = cell killing",[1]; [6],-6.46%
same,Potency,astro,inactive
O=C1c2c(O)cccc2Cc2cccc(O)c21,Potency,MKL-2,inactive
same,Potency,UISO,inactive
same,Potency,WaGa,inactive
same,Potency,C33A,inactive
same,Potency,CAOV3,inactive
same,Potency,CASKI,inactive
same,Potency,Es-2,inactive
same,Potency,HeLa,inactive
same,Potency,Hek293T,inactive
same,Potency,JEG-3,inactive
same,Potency,OV90,inactive
same,Potency,PA-1,inactive
same,Potency,SKOV3,inactive
same,Potency,Tov-21-G,inactive
same,Potency,Tov112D,inactive
same,"activity, negative = cell killing",[1]; [3],-7.97%
same,"activity, negative = cell killing",[1]; [5],-24.5%
same,"activity, negative = cell killing",[1]; [6],-8.57%
same,Potency,astro,inactive
same,max response,[2],-0.627%
O=C(O)Cc1sc(-c2ccccc2)nc1-c1ccc(Cl)cc1,Potency,MKL-2,inactive
same,Potency,UISO,inactive
same,Potency,WaGa,inactive
same,Potency,C33A,inactive
same,Potency,CAOV3,inactive
same,Potency,CASKI,inactive
same,Potency,Es-2,inactive
same,Potency,HeLa,inactive
same,Potency,Hek293T,inactive
same,Potency,JEG-3,inactive
same,Potency,OV90,inactive
same,Potency,PA-1,inactive
same,Potency,SKOV3,inactive
same,Potency,Tov-21-G,inactive
same,Potency,Tov112D,inactive
same,"activity, negative = cell killing",[1]; [4],-34% and -7.66%
same,"activity, negative = cell killing",[1]; [5],-38.9%
same,"activity, negative = cell killing",[1]; [6],-4.36% and -11.1%
same,Potency,astro,inactive
O=C(O)CC(O)C(=O)O (centres undefined),Potency,MKL-2,inactive
same,Potency,UISO,inactive
same,Potency,WaGa,inactive
same,Potency,C33A,inactive
same,Potency,CAOV3,inactive
same,Potency,CASKI,inactive
same,Potency,Es-2,inactive
same,Potency,HeLa,inactive
same,Potency,Hek293T,inactive
same,Potency,JEG-3,inactive
same,Potency,OV90,inactive
same,Potency,PA-1,inactive
same,Potency,SKOV3,inactive
same,Potency,Tov-21-G,inactive
same,Potency,Tov112D,inactive
same,"activity, negative = cell killing",[1]; [3],-10.7%
same,"activity, negative = cell killing",[1]; [4],-4.49%
same,"activity, negative = cell killing",[1]; [5],-24.7%
same,"activity, negative = cell killing",[1]; [6],-13.6%
same,Potency,astro,inactive
COc1cc2[nH]c(=O)[nH]c(=O)c2cc1OC,Potency,MKL-2,inactive
same,Potency,UISO,inactive
same,Potency,WaGa,inactive
same,Potency,C33A,inactive
same,Potency,CAOV3,inactive
same,Potency,CASKI,inactive
same,Potency,Es-2,inactive
same,Potency,HeLa,inactive
same,Potency,Hek293T,inactive
same,Potency,JEG-3,inactive
same,Potency,OV90,inactive
same,Potency,PA-1,inactive
same,Potency,SKOV3,inactive
same,Potency,Tov-21-G,inactive
same,Potency,Tov112D,inactive
same,"activity, negative = cell killing","[1]; at 20 µM (top of the series), tumour line C",-13.5%
same,"activity, negative = cell killing","[1]; at 21.2 µM (top of the series), tumour line B",-9.77%
same,"activity, negative = cell killing","[1]; at 21.2 µM (top of the series), tumour line D",1.35%
same,"activity, negative = cell killing","[1]; at 21.3 µM (top of the series), tumour line A",-29.6%
same,Potency,astro,inactive
C[C@@H](O)[C@H](N)C(=O)O,Potency,MKL-2,inactive
same,Potency,UISO,inactive
same,Potency,WaGa,inactive
same,Potency,C33A,inactive
same,Potency,CAOV3,inactive
same,Potency,CASKI,inactive
same,Potency,Es-2,inactive
same,Potency,HeLa,inactive
same,Potency,Hek293T,inactive
same,Potency,JEG-3,inactive
same,Potency,OV90,inactive
same,Potency,PA-1,inactive
same,Potency,SKOV3,inactive
same,Potency,Tov-21-G,inactive
same,Potency,Tov112D,inactive
same,"activity, negative = cell killing",[1]; [3],-15.7%
same,"activity, negative = cell killing",[1]; [4],-16.8%
same,"activity, negative = cell killing",[1]; [5],-29.7%
same,"activity, negative = cell killing",[1]; [6],2.15%
same,Potency,astro,inactive
CN1CCN(C2Cc3ccccc3Sc3ccc(Cl)cc32)CC1 (centres undefined),Potency,MKL-2,26.6 µM (active)
same,Potency,UISO,23.7 µM (active)
same,Potency,WaGa,23.7 µM (active)
same,Potency,C33A,inactive
same,Potency,CASKI,inactive
same,Potency,Es-2,inactive
same,Potency,HeLa,inactive
same,Potency,Hek293T,inactive
same,Potency,JEG-3,inactive
same,Potency,PA-1,inactive
same,Potency,Tov-21-G,inactive
same,Potency,Tov112D,inactive
same,Potency,astro,22.4 µM (active)
OC[C@H]1O[C@@H](O[C@@H]2[C@@H](CO)O[C@](O)(CO)[C@H]2O)[C@H](O)[C@@H](O)[C@H]1O,Potency,MKL-2,inactive
same,Potency,UISO,inactive
same,Potency,WaGa,inactive
same,Potency,C33A,inactive
same,Potency,CASKI,inactive
same,Potency,Es-2,inactive
same,Potency,HeLa,inactive
same,Potency,Hek293T,inactive
same,Potency,JEG-3,inactive
same,Potency,OV90,inactive
same,Potency,PA-1,inactive
same,Potency,SKOV3,inactive
same,Potency,Tov-21-G,inactive
same,Potency,Tov112D,inactive
same,"activity, negative = cell killing",[1]; [3],-1.82%
same,"activity, negative = cell killing",[1]; [4],8.93%
same,"activity, negative = cell killing",[1]; [5],-20.9%
same,"activity, negative = cell killing",[1]; [6],-24.2%
same,Potency,astro,inactive
